Measurements as given in PubChem BioAssay (NCI).
This is part of a sample that, as a whole, favours compounds with a hit. Of some 79,000 tested, about 15% had one in any assay. Cut-off read from the data, not from the text of the source: active = growth inhibition above about 70%; inactive = the rest.

Assays:
[1] = NCI Yeast Anticancer Drug Screen. Data for the rad50 strain (AID 155);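 note: 0% = growth of vehicle-only cultures of the same strain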; details: S. cerevisiae rad50 strain growth inhibition; at 50.0 µM; stronger effect = higher value
How it was run: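 A DNA repair-deficient yeast mutant serves as the test organism; compound-induced growth inhibition is calculated against vehicle-treated cells.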

[2] = NCI Yeast Anticancer Drug Screen. Data for the mec2-1 strain (AID 157); details: S. cerevisiae mec2-1 strain, at 50.0 µM, stronger effect = higher value
How it was run: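 Using mec2-1 yeast: add compound, measure growth, express inhibition versus vehicle-treated cultures.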

[3] = NCI Yeast Anticancer Drug Screen. Data for the sgs1 mgt1 strain (AID 161);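 note: 0% = growth of cultures given vehicle only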; details: S. cerevisiae sgs1 mgt1 strain, at 50.0 µM, stronger effect = higher value
How it was run: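 Percent growth inhibition was derived by comparing compound-exposed mutant yeast with vehicle-exposed cultures. The strain carries alterations in DNA damage repair.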

[4] = NCI Yeast Anticancer Drug Screen. Data for the cln2 rad14 strain (AID 165);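 note: 0% = growth equal to vehicle treated cultures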; details: S. cerevisiae cln2 rad14 strain, at 50.0 µM, stronger effect = higher value
How it was run: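 Yeast strain cln2 rad14, bearing defects in cell cycle control and DNA repair, serves as the test system; values reflect growth inhibition compared with vehicle.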

[5] = NCI Yeast Anticancer Drug Screen. Data for the bub3 strain (AID 167); details: S. cerevisiae bub3 mutant strain, at 50.0 µM, stronger effect = higher value
How it was run: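 Inhibition values come from growth of compound-treated mutant yeast normalised to vehicle-treated controls.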

[6] = NCI Yeast Anticancer Drug Screen. Data for the mlh1 rad18 strain (AID 175); details: S. cerevisiae mlh1 rad18 strain growth inhibition; at 50.0 µM; stronger effect = higher value
How it was run: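 Steps: expose repair-defective yeast to compound; measure growth; express inhibition against vehicle-treated controls.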

Measured: growth inhibition

CCOC(=O)NNC(=O)C1CSC(c2ccccc2)N1C(C)=O (centres undefined)
inactive: [1] -52.5% | [2] -13.4% | [3] -27.1% | [4] 10.5% | [5] 1.85% | [6] -22.3%

COc1ccc(C(=O)/C=C/c2ccccc2)c(O)c1OC
inactive: [1] -7.45% | [2] -1.85% | [3] 8.1% | [4] -0.95% | [5] 9.95% | [6] -7.1%

CC(=O)Nc1ccc(S(=O)(=O)n2c(=O)oc3cc(Cl)ccc32)cc1
inactive: [1] 3.4% | [2] -2.6% | [3] 3.1% | [4] -2.4% | [5] 2.95% | [6] 13.5%

CC(=O)c1ccccc1[N+](=O)[O-]
inactive: [1] 2.95% | [2] -12.5% | [3] 21.7% | [4] 5.85% | [5] -7.55% | [6] 30.1%

COc1cc(C(c2ccc3c(c2)OCO3)N2C(=O)CCC2C(=O)O)cc(OC)c1OC (centres undefined)
inactive: [1] -14.1% | [2] -15.6% | [3] -18.8% | [4] -11.7% | [5] -7.8% | [6] -10.2%

C#CCN(CCCC)CCCC
inactive: [1] -14.2% | [2] -21.1% | [3] -5.55% | [4] -33.4% | [5] -39.9% | [6] -10.3%

NNC(=O)CCCCCCO
inactive: [1] 5.3% | [2] 16.3% | [3] 10.1% | [4] 27.6% | [5] 18.3% | [6] 7.45%

C=C1CCCCCCCCCCC1S(=O)c1ccccc1 (centres undefined)
inactive: [1] 14.5% | [2] 14.3% | [3] 4.15% | [4] -6.6% | [5] -5.4% | [6] 31.5%

CC(C)(O)CC(=O)/C=C\c1ccc2c(c1)OCO2
inactive: [1] 25.9% | [2] 27.9% | [3] 10.1% | [4] -11.9% | [5] -4.4% | [6] 4.35%

O=C1CC(O)(c2ccccc2)C(c2ccccc2)=C1c1ccccc1 (centres undefined)
inactive: [1] 29.8% | [2] 21.4% | [3] 14.3% | [4] 32.7% | [5] -2.15% | [6] 36.8%

CC(c1ccccc1)/[N+]([O-])=C/c1ccccc1 (centres undefined)
inactive: [1] -31.7% | [2] -33.4% | [3] -46% | [4] -6.7% | [5] -57.2% | [6] -21.6%

CCN(CC)c1ccc2cc(C(=O)Nc3nc(C45CC6CC(CC(C6)C4)C5)cs3)c(=O)oc2c1
inactive: [1] -17.4% | [2] -25.9% | [3] -16.9% | [4] -17.6% | [5] -13.9% | [6] -16.1%

CCOC(=O)c1nc(N)c2c(CC#N)nn(C)c2n1
inactive: [1] 2.35% | [2] -15.4% | [3] 8.3% | [4] -9.75% | [5] 9.95% | [6] -16.4%

O=C1OC2C(Cl)CC(Cl)CC2C=C1c1cccc([N+](=O)[O-])c1 (centres undefined)
inactive: [1] -3.3% | [2] 12.2% | [3] -16.6% | [4] -21.9% | [5] 11.8% | [6] -0.4%

CCOC(=O)c1ccccc1NC
inactive: [1] -8.65% | [2] -7.4% | [3] -12.1% | [4] -4.9% | [5] -23.4% | [6] -26.1%

O=C(O)COc1cc(Br)cc(Br)c1
inactive: [1] 1.4% | [2] -14.2% | [3] -7.55% | [4] 16% | [5] -3.9% | [6] -1.7%

Fc1cccc(Cl)c1CSc1n[nH]c(C(F)(F)F)n1
inactive: [1] -4.65% | [2] -24.1% | [3] 10.5% | [4] 3.2% | [5] 11.1% | [6] 2.45%

CC(=O)Nc1cnc2c(nc3cc(C)ccn32)c1C
inactive: [1] -5% | [2] -9.1% | [3] -19.9% | [4] -9.55% | [5] -0.7% | [6] -10.2%

[O-][n+]1cc[n+]([O-])c2cc(O)ccc21
inactive: [1] -13.5% | [2] -25.1% | [3] 3.8% | [4] -20.1% | [5] 1.1% | [6] 10.7%

CC(NNC(=S)N1CCC(c2ccccc2)CC1)c1ccc2ccccc2n1 (centres undefined)
inactive: [1] -48.9% | [2] 9.25% | [3] 29.9% | [4] 11.5% | [5] -2% | [6] 26.9%

C[Si](C)(C)c1ccc(CC2(Cc3ccc([Si](C)(C)C)cc3)CCNC2)cc1
inactive: [1] -32.9% | [2] -39% | [3] -19.9% | [4] 3.75% | [5] -10.2% | [6] -25.9%

Cn1c(=O)c2[nH]c(/N=N/N3CCN(CCO)CC3)nc2n(C)c1=O
inactive: [1] 20.1% | [2] -14.8% | [3] 6.95% | [4] -34% | [5] -45.6% | [6] 9.35%

O=[N+]([O-])c1cccc(N=Nc2ccccc2)c1
inactive: [1] -4.25% | [2] -10.3% | [3] -22.3% | [4] 18.7% | [5] -21.6% | [6] -0.95%

O=C(O)c1cccc(C(=O)O)c1C(=O)O.[NH-]C1CCCCC1[NH-].[Pt+2]
inactive: [1] -17.8% | [2] 0.1% | [3] -15.5% | [4] 22.1% | [5] 7.8% | [6] -34.3%

Cc1ccc([N+](=O)[O-])cc1NC(=O)N(C)Cc1ccc(Cl)cc1
inactive: [1] 5.5% | [2] 24.2% | [3] -12.2% | [4] -5.35% | [5] -5.4% | [6] -8.9%

COc1cc(C#N)cc(OC)c1
inactive: [1] -17.4% | [2] -16.4% | [3] -26.9% | [4] 3.6% | [5] -12.1% | [6] -5.5%

C=C(C)[C@@H]1CC[C@@H](C)C[C@H]1O
inactive: [1] 9% | [2] -11.8% | [3] -1.55% | [4] 13.8% | [5] 9.95% | [6] -1.65%

CC1=C2CC/C(C)=C/CCC3(C)OC3CC/C(C)=C/C2OC1=O (centres undefined)
inactive: [1] -8.7% | [2] -21.9% | [3] 13.3% | [4] 15.6% | [5] 5.25% | [6] -20.1%

CCOC(=O)CN(C=O)C(C)c1ccccc1 (centres undefined)
inactive: [1] 13.1% | [2] 18.4% | [3] 4.4% | [4] 3.7% | [5] 33.6% | [6] 20.9%

CC(c1ccccc1)C(C)c1ccccc1 (centres undefined)
inactive: [1] 12.7% | [2] -10.2% | [3] -16.6% | [4] -72.5% | [5] 7.6% | [6] -8.65%

CC(=O)Nc1cccc2c(OC(C)=O)cccc12
inactive: [1] 15.1% | [2] -20.9% | [3] -19.7% | [4] -50% | [5] 7.6% | [6] -4.1%

CCCCCCCCSC(SCCCCCCCC)=C1C(=O)N(c2ccccc2)N=C1C
inactive: [1] -5.9% | [2] -12.3% | [3] 2.2% | [4] 19.6% | [5] -28.1% | [6] -13%

COc1ccc(C2CC2c2ccc(C#N)cc2)cc1 (centres undefined)
inactive: [1] 7.05% | [2] -6.4% | [3] -1% | [4] -40.6% | [5] 6.25% | [6] -22.8%

CN1C(=O)C(Cl)(C#N)C(c2ccccc2)N(C)C1c1ccccc1 (centres undefined)
inactive: [1] 5.7% | [2] 8.05% | [3] 18% | [4] -37.9% | [5] 39.4% | [6] 20.1%

CC(C)(C)/[N+]([O-])=C/C1(C2(/C=[N+](\[O-])C(C)(C)C)Cc3ccccc3C2=O)Cc2ccccc2C1=O (centres undefined)
inactive: [1] 29.8% | [2] 3.75% | [3] 3.05% | [4] 15.6% | [5] 7.15% | [6] 31.9%

O=c1[nH]c2ccccc2c(O)c1-c1ccccc1
inactive: [1] 6.95% | [2] 0.8% | [3] -17% | [4] -8.6% | [5] -22.5% | [6] 0.65%

O=C[C@H](O)CO
inactive: [1] 26.4% | [2] -20.1% | [3] 17.2% | [4] -1.8% | [5] 8.8% | [6] 17.4%

O=c1oc2ccccc2c(O)c1Oc1ccccc1
inactive: [1] -7.35% | [2] 3.5% | [3] -15.3% | [4] -10.7% | [5] -12.5% | [6] -1.05%

Cc1ccc(S(=O)(=O)OCC(C)(C)CC#N)cc1
inactive: [1] 10.9% | [2] 30.6% | [3] 35.9% | [4] 16.9% | [5] 46.4% | [6] 23.9%
